# Compound activity deposited in PubChem BioAssay by Buhrlage Lab, Dana-Farber Cancer Institute and Novartis Institutes for BioMedical Research (Cambridge, Mass).
# USP30 inh = blocks human USP30 ubiquitin-rhodamine cleavage. inhibition, % at 25 µM. Q70CQ3. actives 5.3% (n = 47,000). purified USP30, Ub-rhodamine cleavage fluorescence
# USP28 inh = blocks human USP28 ubiquitin-rhodamine cleavage; Q96RU2; inhibition, % at 25 µM; purified USP28, Ub-rhodamine cleavage fluorescence, 30 min; actives 3% (n = 47,000)
# USP17 block = blocks human USP17 ubiquitin-rhodamine cleavage; A8MUK1; purified USP17, Ub-rhodamine cleavage fluorescence, 3 h; inhibition, % at 50 µM; actives 6.5% (n = 47,000); AID 1645855
# OTUD3 inh = human OTUD3 deubiquitinase inhibition; Q5T2D3; purified OTUD3, Ub-rhodamine fluorescence, 2 h; inhibition, % at 25 µM; actives 0.7% (n = 47,000); AID 1645858
# Target sequence (Q5T2D3 whole entry, looked up): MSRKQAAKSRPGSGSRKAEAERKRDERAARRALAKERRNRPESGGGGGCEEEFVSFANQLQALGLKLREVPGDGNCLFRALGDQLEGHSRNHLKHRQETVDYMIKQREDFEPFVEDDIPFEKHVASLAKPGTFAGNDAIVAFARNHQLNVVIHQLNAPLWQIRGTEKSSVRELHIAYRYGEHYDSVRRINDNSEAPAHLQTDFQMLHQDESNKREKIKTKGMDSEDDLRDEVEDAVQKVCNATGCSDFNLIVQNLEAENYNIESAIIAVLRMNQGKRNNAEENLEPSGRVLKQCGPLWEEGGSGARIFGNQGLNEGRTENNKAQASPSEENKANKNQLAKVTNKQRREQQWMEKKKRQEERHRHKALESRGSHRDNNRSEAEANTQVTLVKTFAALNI
# * = called active by the depositor; i = inactive; x = no result given. Shown are actives, neighbours in structure and some others; about 11% of the full set was active somewhere. Rule as the data show it: active = inhibition above about 30%; inactive = the rest.
SMILES,USP30 inh,USP28 inh,USP17 block,OTUD3 inh
Cc1cccc(NC(=O)CC2Nc3ccccc3OC2=O)c1 (centres undefined),-41,4,41*,-7
COc1ccc(/C=C/C(=O)Nc2nc3n(n2)C(c2ccccc2)CC(=O)N3)cc1 (centres undefined),31*,3,12,14
Cc1ccc(C(CC(=O)Nc2cccc(C)n2)N2Cc3ccccc3C2=O)cc1 (centres undefined),0,15,41*,12
Cc1c(C(=O)NCC2(N3CCCCC3)CCCCC2)oc2c1ccc1ccccc12,-128,-43,-24,-35
Cn1c(CNC(=O)c2cn3ccnc(-c4ccccc4)c3n2)nc2ccccc21,12,15,19,11
O=C(CC(C(=O)Nc1ccc2c(c1)OCO2)C(=O)c1ccccc1)Nc1ccc(Cl)cc1F (centres undefined),59*,19,34*,25
O=C(CN1CCC2(CCC1=O)NC(=O)c1ccccc1N2)NCc1ccccc1F (centres undefined),26,19,19,12
O=C(/C=C/c1ccccc1)N1CCc2[nH]nc(-c3ccc(F)cc3)c2C1,-1,-1,0,-11
Nc1ncnc2c1ncn2[C@@H]1O[C@H](CO)C[C@@H]1O,29,44*,50*,50*
Cc1ccc(Nc2c(-c3cccnc3)nc3cc(C)ccn23)cc1,32*,33*,-9,4
FC(F)(F)c1cnc(-n2nccc2-c2ccc(Sc3ccccc3)cc2)c(Cl)c1,-9,-4,-3,1
COc1cccc(C(=O)N2CCN(c3ccc(-c4nc(C)cs4)cn3)CC2)c1OC,-10,-6,-21,-14
COc1cccc(NC(=O)N2CCN(c3ncccc3C(F)(F)F)CC2)c1,11,42*,4,11
c1ccc(-c2onc3c2CCCC3)cc1,17,35*,9,10
COc1ccc(C(=O)N2CCC3(CC2)N=C(c2ccccc2)NO3)cc1,-11,-5,-8,-8
CC(OC(=O)CNC(=O)c1ccc(Br)cc1)C(=O)Nc1ccc2c(c1)OCCO2 (centres undefined),24,23,66*,16
COc1ccc(C(=O)NCC(=O)N2CCCc3ccccc32)c(OC)c1,3,-5,-5,-2
Cc1ccc(NC(=O)O[C@@H]2CO[C@H]3[C@@H]2OC[C@@H]3Nc2nccc(C(C)(C)C)n2)cc1,-10,0,-16,-11
CNC(=O)c1cc2c(nc1NC(C)C)CCN(Cc1cccnc1)CC2,-13,-3,-20,4
Cc1cc2ncc(-c3ccsc3)c(N)n2n1,-8,-2,-5,3
CN(CCc1noc(-c2ccccc2Cl)n1)C(=O)c1ccc(C#N)cc1,31*,13,19,10
Cc1cc(=O)n(C)c2c(O)c3c(cc12)c(C)cc(=O)n3C,4,70*,77*,57*
COc1ccc2cc3c(nc2c1)OC(=O)N(Cc1ccc(F)cc1)C3,15,-1,20,2
O=C(CC1SC(=O)NC1=O)Nc1cccc(C(F)(F)F)c1 (centres undefined),-50,-18,-9,-16
COc1ccccc1NS(=O)(=O)c1cc(NC(=O)CC(=O)c2ccc([N+](=O)[O-])cc2)ccc1C,11,12,x,3
SMILES,USP30 inh,USP28 inh,USP17 block,OTUD3 inh
CC(=O)N1CC[C@@H]2Oc3ccccc3S(=O)(=O)N(CC(C)C)[C@H]2CC1,0,-8,-8,0
COc1ccc(CN2C(=O)N[C@@H](CCC(=O)Nc3cccc(Cl)c3)C2=O)cc1,26,15,14,10
O=S(=O)(c1cc(F)cc(F)c1)N1CCCn2c(nc3ccccc32)C1,38*,0,32*,9
CCOC(=O)c1ccc2nc(N3C(=O)c4oc5ccccc5c(=O)c4C3c3ccco3)sc2c1 (centres undefined),-27,-9,-6,-8
O=C(NCc1ccc2c(c1)OCO2)c1cc([N+](=O)[O-])ccc1N1CCCCC1,33*,23,6,24
CC1=C(C(=O)OCc2ccc3c(c2)OCO3)C(c2ccccc2C)CC(=O)N1 (centres undefined),28,15,13,6
COc1ccc(C(=O)CSc2nnc(COc3c(C)cccc3C)n2C)cc1OC,10,-1,25,-2
O=C(CCCC(=O)c1ccccc1)Nc1ccc(F)cc1Cl,27,11,30*,10
O=[N+]([O-])c1cccc(CSc2nnc(/C=C/c3ccccc3)o2)c1,26,58*,18,12
O=C(OCC(=O)N1CCC(Cc2ccccc2)CC1)c1ccc2c(c1)S(=O)(=O)N=C1CCCCCN12,49*,21,2,7
O=C(NCCc1ccc(F)cc1)N1CC[C@@H]2CN(Cc3cccnc3)S(=O)(=O)[C@@H]2CC1,28,14,11,10
CCc1nnc(NC(=O)Cn2ncc3c(=O)oc4ccc(C)cc4c32)s1,23,9,31*,3
O=C(COc1ccc2c(-c3ccccc3)cc(=O)oc2c1)Nc1cccnc1,68*,19,20,14
CN1C[C@H]2CCN(C(=O)NC3CCCC3)CC[C@H]2S1(=O)=O,23,8,17,7
CC1CCN(C(=O)CCS(=O)(=O)c2ccc3c(c2)NC(=O)CCS3)CC1,-32,-6,-30,-4
CCc1ccccc1NC(=O)c1cc2ccccn2n1,-19,-9,0,-7
CCOc1ccccc1NC(=O)Cn1c(=O)n(CCC(=O)NCc2ccc3c(c2)OCO3)c(=O)c2sccc21,x,x,60*,0
Cc1ccc(-n2cc(C(=O)N3CCc4ccccc4C3)nn2)cc1,-1,-4,7,-4
Cc1cccc(C(=O)Nc2ccc3c(c2)C(=O)N(C)c2ccccc2O3)c1,16,47*,17,15
O=C1Cc2cc(S(=O)(=O)N3CCC([C@@H]4NC(=O)N[C@H]5OCCC[C@H]54)CC3)ccc2N1,-72,2,3,7
O=C(Nc1ccccc1F)c1sccc1Oc1ccc([N+](=O)[O-])cc1F,40*,17,45*,17
COc1ccc(Cn2nccc2NC(=O)C(C)Oc2ccc(C)c(C)c2)cc1 (centres undefined),x,x,63*,0
Cc1ccc2nc3c(cc(C(=O)Nc4ccc5c(c4)OCCO5)n3Cc3ccccc3)c(=O)n2c1,9,1,12,7
Cc1ccc(C(O)Cn2cc(C(=O)Nc3cccc(C)c3)nn2)cc1 (centres undefined),x,x,80*,-1
Cc1cccc(CNC(=O)c2cccc(-c3cnc(N4CCCC4)nc3)c2)c1,7,-7,-3,0
SMILES,USP30 inh,USP28 inh,USP17 block,OTUD3 inh
Cc1ccc(N=c2scc(-c3ccccc3F)n2C2CC2)cc1Cl,x,x,16,1
COc1ccc(/C=C/c2ccc(=O)n(Cc3ccccc3)n2)cc1,16,13,20,9
COc1ccc(OC)c(NC(=O)Cn2c(=O)n(CC3CCC(C(=O)NCCc4ccccc4)CC3)c(=O)c3ccccc32)c1 (centres undefined),36*,23,39*,93*
Cc1ccc(-c2cn(CC(=O)NCc3cccc(F)c3)c(=O)o2)cc1,56*,28,77*,0
CC(=O)c1cccc(NC(=O)Nc2ccc(CCc3nc4ccccc4n3C)cc2)c1,19,21,33*,11
COc1ccc(-n2c(SCC(=O)c3ccc(F)cc3)nnc2-c2cccnc2)cc1,22,7,71*,7
O=C(NC1CCCCCC1)C(Cc1ccccc1)NS(=O)(=O)c1ccc2c(c1)OCCO2 (centres undefined),2,5,49*,0
O=C(Cn1nc2c3c4c(sc3ncn2c1=O)CCCCC4)Nc1ccc(Cl)cc1F,29,18,70*,15
